# From a collection of fitness landscapes (doi:10.1016/j.celrep.2020.107928)
# In all, about 81,000 sequences were measured (“one-hybrid fitness for binding parS DNA”: median about -0.17, highest 2% from about 0.51 on). The list comes from a sample in which the highest values are over-represented; it also holds similar and randomly drawn sequences.
# B1: Caulobacter ParB omega fusion; a variant is named by its letters at X, in order, B8GW30 (parent)
# chain: MESVVVGEPGMSEGRRGLGRGLSALLGEVDAAPAQAPGEQLGGSREAPIEILQRNPDQPRRTFREEDLEDLSNSIREKGVLQPILVRPSPDTAGEYQIVAGERAWRAAQRAGLKTVPIMVRELDDLAVLEIGIIENVQRADLNVLEEALSYKVLMEKFERTQENIAQTIGKSXSHVANXMRLLXLPDEVQSYLVSGELTAXHARAIAAAADPVALAKQIIEGGLSVRETEALARKAPNLSAGKSKGGRPPRVKDTDTQALESDLSSVLGLDVSIDHRGSTGTLTITYATLEQLDDLCNRLTRGI
# Variants of: B1
# Test: one-hybrid fitness for binding parS DNA (scaled: cognate 1, non-cognate 0); higher = stronger binding
# Settings: with parS DNA site
# Method in brief: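 Pre- and post-selection plasmids were Illumina-sequenced, three replicate libraries were pooled, and any variant with under 10 reads was removed. The libraries were Caulobacter ParB with four specificity codons randomised, selected in E. coli USO through a HIS3 reporter whose site is 19 bp from the promoter. Cells grew 48 hours at 37°C on M9 without histidine, with 0.1 mM IPTG and 5 mM 3-AT. Fitness is the log change in variant-to-wild-type read ratio, rescaled against cognate and non-cognate.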
row,Variant,one-hybrid fitness for binding parS DNA
1,PQTA,≤ 0.2
2,WANF,≤ 0.2
3,HAGM,≤ 0.2
4,IYPG,≤ 0.2
5,LMKM,≤ 0.2
6,TYFC,≤ 0.2
7,GSSM,≤ 0.2
8,DQSA,≤ 0.2
9,DQRA,≤ 0.2
10,RQFA,0.532
11,RQSA,0.575
12,RQRA,0.632
13,RQAA,0.571
14,KQRA,≤ 0.2
15,EQAA,≤ 0.2
16,DQAA,≤ 0.2
17,KQSA,≤ 0.2
18,FPAS,≤ 0.2
19,PFLV,≤ 0.2
20,ENLG,≤ 0.2
21,YSQA,≤ 0.2
22,QHET,≤ 0.2
23,ASIT,≤ 0.2
24,GAHR,≤ 0.2

row,Variant,one-hybrid fitness for binding parS DNA
1,MLHS,≤ 0.2
2,VETL,≤ 0.2
3,LASY,≤ 0.2
4,RCTV,≤ 0.2
5,TKMR,≤ 0.2
6,RQWA,0.544
7,RQMA,0.596
8,RQLA,0.568
9,RQCA,0.558
10,PQLA,≤ 0.2
11,NQMA,≤ 0.2
12,PQMA,≤ 0.2
13,CQLA,≤ 0.2
14,TQYS,≤ 0.2
15,HPLV,≤ 0.2
16,ANIE,≤ 0.2
17,RCYW,0.314
18,VLKR,≤ 0.2
19,HEGL,≤ 0.2
20,LRKS,≤ 0.2
21,CVSN,≤ 0.2
22,RQGA,0.563
23,CQGA,≤ 0.2
24,TVTV,≤ 0.2

row,Variant,one-hybrid fitness for binding parS DNA
1,RTDT,0.802
2,RTDR,≤ 0.2
3,RTNR,≤ 0.2
4,RTNE,≤ 0.2
5,NTDT,≤ 0.2
6,RTNT,0.86
7,MPRE,≤ 0.2
8,IDTG,≤ 0.2
9,PPTT,≤ 0.2
10,RHPH,≤ 0.2
11,PTAI,≤ 0.2
12,RPWA,≤ 0.2
13,RAWA,0.598
14,RMWA,0.634
15,RWWA,0.254
16,RLWA,0.648
17,NAWA,≤ 0.2
18,DLWA,≤ 0.2
19,RCWA,0.68
20,PWGP,≤ 0.2
21,CSAK,≤ 0.2
22,HTAP,≤ 0.2
23,VEFT,≤ 0.2
24,QGNA,≤ 0.2

row,Variant,one-hybrid fitness for binding parS DNA
1,YNSE,≤ 0.2
2,QDDR,≤ 0.2
3,TNQC,≤ 0.2
4,APGM,≤ 0.2
5,QNSI,≤ 0.2
6,RKWA,0.58
7,RTWA,0.626
8,NRWA,≤ 0.2
9,RHWA,0.486
10,RGWA,0.282
11,RRWA,0.834
12,RFWA,0.481
13,RSWA,0.546
14,WTTC,≤ 0.2
15,NRTE,≤ 0.2
16,GCLA,≤ 0.2
17,YTTD,≤ 0.2
18,EGCL,≤ 0.2
19,FWSR,≤ 0.2
20,PAVQ,≤ 0.2
21,QHPF,≤ 0.2
22,LPIQ,≤ 0.2
23,RGSH,≤ 0.2
24,RGQP,≤ 0.2

row,Variant,one-hybrid fitness for binding parS DNA
1,RGKG,0.896
2,RGSG,0.771
3,RGVG,0.502
4,RGLG,0.597
5,RGLP,≤ 0.2
6,RGQH,≤ 0.2
7,RGLH,≤ 0.2
8,RGSP,≤ 0.2
9,RGQG,0.727
10,RGKP,≤ 0.2
11,PKPQ,≤ 0.2
12,PRNG,≤ 0.2
13,HPRY,≤ 0.2
14,RGDG,0.496
15,RGIG,0.47
16,RGPG,0.298
17,RGCM,≤ 0.2
18,RGNH,≤ 0.2
19,RGFG,0.504
20,RGAG,0.661
21,RGNG,0.801
22,RGCG,0.558
23,RGYG,0.576
24,RGAN,≤ 0.2

row,Variant,one-hybrid fitness for binding parS DNA
1,RGCP,≤ 0.2
2,PPPF,≤ 0.2
3,VAEC,≤ 0.2
4,FHHI,≤ 0.2
5,RGAI,≤ 0.2
6,LDML,≤ 0.2
7,CFTC,≤ 0.2
8,MHTL,≤ 0.2
9,NSGN,≤ 0.2
10,MIEG,≤ 0.2
11,RGHP,≤ 0.2
12,RGWR,≤ 0.2
13,RGGG,0.64
14,RGRH,≤ 0.2
15,RGWY,≤ 0.2
16,RGGD,≤ 0.2
17,RGHN,≤ 0.2
18,RGRG,0.874
19,RGWG,0.51
20,RGRN,0.341
21,RGGH,≤ 0.2
22,RGHG,0.65
23,KLKH,≤ 0.2
24,KDID,≤ 0.2

row,Variant,one-hybrid fitness for binding parS DNA
1,PVSF,≤ 0.2
2,QEKR,≤ 0.2
3,MRPT,≤ 0.2
4,NPTS,≤ 0.2
5,FQVG,≤ 0.2
6,NYES,≤ 0.2
7,EYNA,≤ 0.2
8,RYNA,0.58
9,RYDA,0.559
10,DYNA,≤ 0.2
11,FRQS,≤ 0.2
12,WVAL,≤ 0.2
13,HINS,≤ 0.2
14,FSFV,≤ 0.2
15,GGMR,≤ 0.2
16,RHIS,0.813
17,RHPS,0.475
18,RHYS,0.976
19,RHYH,0.223
20,RHRN,0.374
21,RHHD,≤ 0.2
22,RHID,≤ 0.2
23,RHRD,≤ 0.2
24,RHRS,0.823

row,Variant,one-hybrid fitness for binding parS DNA
1,RHIP,≤ 0.2
2,RHHN,0.391
3,RHHS,0.914
4,TIDD,≤ 0.2
5,PRIM,≤ 0.2
6,TPSD,≤ 0.2
7,ANRF,≤ 0.2
8,TMCR,≤ 0.2
9,DPAI,≤ 0.2
10,RHWP,≤ 0.2
11,RHLD,≤ 0.2
12,RHLS,0.978
13,RHWS,0.925
14,RHWN,0.305
15,RHLH,0.229
16,TAQE,≤ 0.2
17,RTCV,≤ 0.2
18,LSSK,≤ 0.2
19,YMSG,≤ 0.2
20,SLTS,≤ 0.2
21,RLQD,≤ 0.2
22,RDQG,≤ 0.2
23,RCQG,1.02
24,RLQN,0.471

row,Variant,one-hybrid fitness for binding parS DNA
1,RMQR,0.223
2,RPQG,≤ 0.2
3,RSQP,≤ 0.2
4,RSQG,0.995
5,RMQG,1.01
6,RSQH,0.296
7,RMQQ,≤ 0.2
8,RLQG,1.01
9,FGAV,≤ 0.2
10,AVLG,≤ 0.2
11,GATL,≤ 0.2
12,VSCH,≤ 0.2
13,FRAR,≤ 0.2
14,KNVC,≤ 0.2
15,PTQM,≤ 0.2
16,HSEM,≤ 0.2
17,NFQG,≤ 0.2
18,RFQG,0.965
19,RTQF,0.213
20,DFQG,≤ 0.2
21,RTQG,1
22,RIQR,≤ 0.2
23,RTQR,≤ 0.2
24,RIQG,0.999

row,Variant,one-hybrid fitness for binding parS DNA
1,RIQF,0.272
2,NSFG,≤ 0.2
3,LQRT,≤ 0.2
4,MPTI,≤ 0.2
5,ANTA,≤ 0.2
6,ARCH,≤ 0.2
7,HTWT,≤ 0.2
8,RSAT,0.869
9,RCAT,0.921
10,RPAT,≤ 0.2
11,RDAT,≤ 0.2
12,REAT,≤ 0.2
13,RSAR,≤ 0.2
14,LAGT,≤ 0.2
15,HRLD,≤ 0.2
16,HMAN,≤ 0.2
17,WKAR,≤ 0.2
18,SDCR,≤ 0.2
19,RVTN,0.432
20,RVTM,0.299
21,RVTC,0.982
22,RVTF,0.202
23,RVTK,≤ 0.2
24,RVTY,0.459

row,Variant,one-hybrid fitness for binding parS DNA
1,RVTG,0.992
2,RVTH,0.22
3,RVTP,≤ 0.2
4,RVTD,≤ 0.2
5,RVTT,0.949
6,RVTS,0.972
7,QREG,≤ 0.2
8,GTSR,≤ 0.2
9,ARHM,≤ 0.2
10,EPPR,≤ 0.2
11,HSQW,≤ 0.2
12,LRNA,≤ 0.2
13,RARE,≤ 0.2
14,HIDW,≤ 0.2
15,TFRF,≤ 0.2
16,GVCA,≤ 0.2
17,RSYS,1.01
18,RCIS,1.01
19,RSYP,≤ 0.2
20,RSIP,≤ 0.2
21,RSPP,≤ 0.2
22,RSID,≤ 0.2
23,RSPN,≤ 0.2
24,RPIS,≤ 0.2

row,Variant,one-hybrid fitness for binding parS DNA
1,RSIS,0.887
2,RCIP,0.228
3,RSYH,≤ 0.2
4,RSPS,0.541
5,TPAQ,≤ 0.2
6,CKSG,≤ 0.2
7,LRFF,≤ 0.2
8,RCPS,0.88
9,RCPH,≤ 0.2
10,RPPS,≤ 0.2
11,WVLG,≤ 0.2
12,AQAH,≤ 0.2
13,QPQI,≤ 0.2
14,RNYD,≤ 0.2
15,RNIP,≤ 0.2
16,RNLR,≤ 0.2
17,RNRH,≤ 0.2
18,RNIC,0.523
19,RNYN,0.235
20,RNPC,0.358
21,RNYC,0.719
22,RNLK,≤ 0.2
23,RNRD,≤ 0.2
24,RNRC,0.893

row,Variant,one-hybrid fitness for binding parS DNA
1,RNLC,0.736
2,VAHC,≤ 0.2
3,TAIS,≤ 0.2
4,PGSI,≤ 0.2
5,MKSG,≤ 0.2
6,AHRN,≤ 0.2
7,SQMR,≤ 0.2
8,IRKE,≤ 0.2
9,RNHC,0.798
10,RNGF,≤ 0.2
11,RNGC,0.769
12,RNHQ,≤ 0.2
13,RNGK,≤ 0.2
14,RNSR,≤ 0.2
15,RNHY,0.361
16,RNCC,0.704
17,RNCY,0.235
18,RNSF,≤ 0.2
19,RNCR,≤ 0.2
20,RNSC,0.848
